In PubChem BioAssay (NCI):
The panel holds about 79,000 compounds, 15% with a hit somewhere; the sample as a whole holds those more often. Activity calls are given as the source filed them. No stated cut-off is given here; in the data, active means growth inhibition above about 70%; inactive means the rest.

How the values were obtained:
[1] = NCI Yeast Anticancer Drug Screen. Data for the rad52 strain (AID 147);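 further: 0% = growth of vehicle-treated control cultures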; conditions: S. cerevisiae rad52 mutant growth inhibition, hits give high values
In short: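 Read-out: growth inhibition versus vehicle-treated controls. Cells were a DNA repair-deficient yeast strain treated with compounds.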

[2] = NCI Yeast Anticancer Drug Screen. Data for the wt1 strain (AID 149);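 further: 0% = growth of vehicle-treated wt1 cultures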; conditions: S. cerevisiae wt1 strain (SPY 50644) growth inhibition, hits give high values
In short: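 wt1 strain grown with compound or vehicle; inhibition taken from the growth difference.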

[3] = NCI Yeast Anticancer Drug Screen. Data for the rad50EPP+ strain (AID 151);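 further: 0% = growth of vehicle-treated control cultures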; conditions: S. cerevisiae rad50 mutant strain, hits give high values
In short: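 Growth inhibition read against vehicle controls in rad50EPP+ yeast, a strain altered in DNA damage repair, after compound exposure.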

[4] = NCI Yeast Anticancer Drug Screen. Data for the mgt1 strain (AID 153); conditions: S. cerevisiae mgt1 mutant growth inhibition, hits give high values
In short: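 mgt1 yeast grown with test compound; read-out is growth inhibition versus vehicle-treated cultures.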

[5] = NCI Yeast Anticancer Drug Screen. Data for the rad50 strain (AID 155);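 further: 0% = growth of vehicle-only cultures of the same strain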; conditions: S. cerevisiae rad50 strain growth inhibition, hits give high values
In short: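 DNA repair mutant yeast, compound exposure, growth read-out; inhibition is taken relative to vehicle.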

[6] = NCI Yeast Anticancer Drug Screen. Data for the mec2-1 strain (AID 157); conditions: S. cerevisiae mec2-1 strain, hits give high values
In short: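 Yeast mec2-1 mutant treated with compound. Readout: growth inhibition vs vehicle controls.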

[7] = NCI Yeast Anticancer Drug Screen. Data for the rad14 strain (AID 159);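 further: 0% = growth of vehicle-treated control cultures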; conditions: S. cerevisiae rad14 strain growth inhibition, hits give high values
In short: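 DNA repair-defective yeast, compound-exposed; % growth inhibition derived by comparison with vehicle-treated controls.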

[8] = NCI Yeast Anticancer Drug Screen. Data for the sgs1 mgt1 strain (AID 161);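 further: 0% = growth of cultures given vehicle only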; conditions: S. cerevisiae sgs1 mgt1 strain, hits give high values
In short: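 Genetically altered yeast, compound exposure, growth inhibition relative to vehicle.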

[9] = NCI Yeast Anticancer Drug Screen. Data for the CLN2oe strain (AID 163);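 further: 0% = growth of vehicle-only control cultures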; conditions: S. cerevisiae CLN2oe strain, hits give high values
In short: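 Read-out: yeast growth inhibition, expressed relative to vehicle-only controls. The strain bears an engineered cell-cycle alteration.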

[10] = NCI Yeast Anticancer Drug Screen. Data for the cln2 rad14 strain (AID 165);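 further: 0% = growth equal to vehicle treated cultures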; conditions: S. cerevisiae cln2 rad14 strain, hits give high values
In short: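 cln2 rad14 yeast strain; compound exposure; growth inhibition read vs vehicle controls.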

[11] = NCI Yeast Anticancer Drug Screen. Data for the bub3 strain (AID 167); conditions: S. cerevisiae bub3 mutant strain, hits give high values
In short: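 In this screen, a yeast mutant lacking normal mitotic checkpoint function is challenged with compound. Relative growth versus vehicle gives the inhibition value.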

[12] = NCI Yeast Anticancer Drug Screen. Data for the mlh1 strain (AID 171);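 further: 0% = growth of vehicle-treated control cultures of the same strain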; conditions: S. cerevisiae mlh1 strain growth inhibition, hits give high values
In short: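 Read-out: growth inhibition versus vehicle controls. Strain: engineered yeast with a defined DNA repair or cell cycle defect, compound-treated.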

[13] = NCI Yeast Anticancer Drug Screen. Data for the sgs1 strain (AID 173);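 further: 0% = growth of vehicle-only control cultures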; conditions: S. cerevisiae sgs1 mutant, hits give high values
In short: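 Read-out: yeast growth inhibition relative to vehicle controls, following compound exposure of a strain with a defined DNA repair/cell cycle alteration.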

[14] = NCI Yeast Anticancer Drug Screen. Data for the rad18 strain (AID 177); conditions: S. cerevisiae rad18 mutant growth inhibition, hits give high values
In short: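 Readout: growth inhibition vs vehicle controls. Cells: genetically altered yeast strain, DNA repair defect.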

[15] = NCI Yeast Anticancer Drug Screen. Data for the wt2 strain (AID 169);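 further: 0% = growth of vehicle-treated yeast cultures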; conditions: S. cerevisiae wt2 strain growth inhibition, hits give high values
In short: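 Read-out: growth inhibition versus vehicle-treated control cultures after compound exposure of the yeast strain.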

[16] = NCI Yeast Anticancer Drug Screen. Data for the mlh1 rad18 strain (AID 175); conditions: S. cerevisiae mlh1 rad18 strain growth inhibition, hits give high values
In short: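 Yeast w/ defined DNA-repair lesions; compound exposure; growth vs vehicle controls → % inhibition.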

[17] = at 5.0 µM (retest, dose inferred, filed as 0.5)
[18] = at 50.0 µM (retest, dose inferred, filed as 5.0)

Measured: growth inhibition

NNC(=S)Nc1cccc(Cl)c1
active: [1]; at 100.0 µM 79% | [2]; at 100.0 µM 86% | [4]; at 100.0 µM 97% | [5]; at 50.0 µM 76% | [5]; at 100.0 µM 92% | [6]; at 50.0 µM 78.6% | [6]; at 100.0 µM 91% | [7]; at 100.0 µM 95% | [8]; [18] 97% | [9]; at 100.0 µM 71% | [10]; [18] 96% | [11]; [18] 95% | [11]; at 100.0 µM 90% | [12]; at 100.0 µM 95% | [13]; at 100.0 µM 89% | [14]; at 100.0 µM 88%
inactive: [1]; at 1.2 µM -16% | [1]; at 3.7 µM -26% | [1]; at 11.0 µM -16% | [1]; at 33.0 µM 6% | [2]; at 1.2 µM -8% | [2]; at 3.7 µM -8% | [2]; at 11.0 µM -14% | [2]; at 33.0 µM 14% | [3]; at 1.2 µM -29% | [3]; at 3.7 µM -28% | [3]; at 11.0 µM -31% | [3]; at 33.0 µM -55% | [3]; at 100.0 µM -47% | [4]; at 1.2 µM -18% | [4]; at 3.7 µM -19% | [4]; at 11.0 µM 20% | [4]; at 33.0 µM 68% | [5]; at 1.2 µM -33% | [5]; at 3.7 µM -36% | [5]; [17] 58% | [5]; at 11.0 µM -20% | [5]; at 33.0 µM 27% | [5]; [18] 58% | [6]; at 1.2 µM -54% | [6]; at 3.7 µM -41% | [6]; [17] 63% | [6]; at 11.0 µM -40% | [6]; at 33.0 µM -5% | [6]; [18] 58% | [7]; at 1.2 µM -27% | [7]; at 3.7 µM -25% | [7]; at 11.0 µM -28% | [7]; at 33.0 µM 26% | [8]; [17] 9% | [9]; at 1.2 µM 0% | [9]; at 3.7 µM 15% | [9]; at 11.0 µM -3% | [9]; at 33.0 µM 3% | [10]; [17] 66% | [11]; at 1.2 µM -12% | [11]; at 3.7 µM -9% | [11]; [17] 31% | [11]; at 11.0 µM -9% | [11]; at 33.0 µM 35% | [12]; at 1.2 µM -6% | [12]; at 3.7 µM -17% | [12]; at 11.0 µM -8% | [12]; at 33.0 µM 45% | [13]; at 1.2 µM -18% | [13]; at 3.7 µM -22% | [13]; at 11.0 µM -8% | [13]; at 33.0 µM 32% | [14]; at 1.2 µM -17% | [14]; at 3.7 µM -11% | [14]; at 11.0 µM -6% | [14]; at 33.0 µM 24%

COc1ccc(N)c2c1C(=O)c1ccccc1C2=O
active: [1]; at 33.0 µM 90% | [1]; at 100.0 µM 96% | [2]; at 100.0 µM 94% | [3]; at 33.0 µM 93% | [3]; at 100.0 µM 97% | [4]; at 100.0 µM 93% | [5]; at 33.0 µM 89% | [5]; at 100.0 µM 96% | [6]; at 100.0 µM 81% | [7]; at 100.0 µM 93% | [8]; [18] 79% | [9]; at 100.0 µM 89% | [11]; [18] 72% | [11]; at 100.0 µM 93% | [15]; at 100.0 µM 93% | [12]; at 100.0 µM 94% | [13]; at 100.0 µM 96% | [16]; at 50.0 µM 77.5% | [14]; at 100.0 µM 93%
inactive: [1]; at 1.2 µM 6% | [1]; at 3.7 µM 11% | [1]; at 11.0 µM 46% | [2]; at 1.2 µM 0% | [2]; at 3.7 µM 11% | [2]; at 11.0 µM 14% | [2]; at 33.0 µM 47% | [3]; at 1.2 µM 9% | [3]; at 3.7 µM 26% | [3]; at 11.0 µM 59% | [4]; at 1.2 µM 3% | [4]; at 3.7 µM -3% | [4]; at 11.0 µM 8% | [4]; at 33.0 µM 39% | [5]; at 1.2 µM 7% | [5]; at 3.7 µM 8% | [5]; [17] 30% | [5]; at 11.0 µM 35% | [5]; [18] 39% | [5]; at 50.0 µM 60.2% | [6]; at 1.2 µM -9% | [6]; at 3.7 µM 0% | [6]; [17] 47% | [6]; at 11.0 µM 12% | [6]; at 33.0 µM 40% | [6]; [18] 56% | [6]; at 50.0 µM 32.1% | [7]; at 1.2 µM -6% | [7]; at 3.7 µM -23% | [7]; at 11.0 µM 2% | [7]; at 33.0 µM 29% | [8]; [17] -15% | [8]; at 50.0 µM 62.5% | [9]; at 1.2 µM -2% | [9]; at 3.7 µM 6% | [9]; at 11.0 µM 17% | [9]; at 33.0 µM 34% | [11]; at 1.2 µM -25% | [11]; at 3.7 µM -24% | [11]; [17] 41% | [11]; at 11.0 µM -32% | [11]; at 33.0 µM 19% | [11]; at 50.0 µM 49% | [15]; at 1.2 µM -11% | [15]; at 3.7 µM -11% | [15]; at 11.0 µM -6% | [15]; at 33.0 µM 42% | [12]; at 1.2 µM -5% | [12]; at 3.7 µM -9% | [12]; at 11.0 µM 1% | [12]; at 33.0 µM 46% | [13]; at 1.2 µM -6% | [13]; at 3.7 µM -6% | [13]; at 11.0 µM 6% | [13]; at 33.0 µM 68% | [16]; [17] 27% | [16]; [18] 40% | [14]; at 1.2 µM -20% | [14]; at 3.7 µM -12% | [14]; at 11.0 µM -10% | [14]; at 33.0 µM 54%

NC(N)=N/N=C/c1cc(Cl)cc(Cl)c1O
active: [1]; at 100.0 µM 98% | [2]; at 100.0 µM 95% | [3]; at 100.0 µM 74% | [4]; at 33.0 µM 88% | [4]; at 100.0 µM 99% | [5]; [18] 95% | [5]; at 50.0 µM 79.7% | [5]; at 100.0 µM 97%
inactive: [1]; at 1.2 µM 5% | [1]; at 3.7 µM 4% | [1]; at 11.0 µM 21% | [1]; at 33.0 µM 51% | [2]; at 1.2 µM -14% | [2]; at 3.7 µM -19% | [2]; at 11.0 µM -29% | [2]; at 33.0 µM 1% | [3]; at 1.2 µM 19% | [3]; at 3.7 µM 49% | [3]; at 11.0 µM 50% | [3]; at 33.0 µM 60% | [4]; at 1.2 µM 18% | [4]; at 3.7 µM 17% | [4]; at 11.0 µM 33% | [5]; at 1.2 µM -15% | [5]; at 3.7 µM -7% | [5]; [17] 63% | [5]; at 11.0 µM 4% | [5]; at 33.0 µM 46% | [6]; at 1.2 µM -29% | [6]; at 3.7 µM -18%
